# From PubChem BioAssay (NCI)
# This is part of a sample that, as a whole, favours compounds with a hit. Of some 79,000 tested, about 15% had one in any assay. A number with no mark means an inactive call. Calls of active or inactive are those of the source. Rule as the data show it: active = growth inhibition above about 70%; inactive = the rest.
# Assays:
# [1] = NCI Yeast Anticancer Drug Screen. Data for the rad52 strain (AID 147);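 also: 0% = growth of vehicle-treated control cultures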; conditions: S. cerevisiae rad52 mutant growth inhibition, hits give high values
# Outline: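 Yeast strain carrying a DNA damage repair alteration was exposed to test compounds. Growth inhibition was measured relative to vehicle-treated controls.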
# [2] = NCI Yeast Anticancer Drug Screen. Data for the wt1 strain (AID 149);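 also: 0% = growth of vehicle-treated wt1 cultures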; conditions: S. cerevisiae wt1 strain (SPY 50644) growth inhibition, hits give high values
# Outline: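 Growth inhibition read against vehicle controls after compound exposure of the wt1 yeast strain.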
# [3] = NCI Yeast Anticancer Drug Screen. Data for the rad50EPP+ strain (AID 151);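 also: 0% = growth of vehicle-treated control cultures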; conditions: S. cerevisiae rad50 mutant strain, hits give high values
# Outline: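 Yeast strain carrying rad50 alteration (rad50EPP+) exposed to compounds; growth inhibition measured relative to vehicle-treated controls.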
# [4] = NCI Yeast Anticancer Drug Screen. Data for the mgt1 strain (AID 153); conditions: S. cerevisiae mgt1 mutant growth inhibition, hits give high values
# Outline: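 Yeast mgt1 strain (DNA repair/cell-cycle alteration panel) exposed to compounds; growth inhibition measured relative to vehicle-treated controls.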
# [5] = NCI Yeast Anticancer Drug Screen. Data for the rad50 strain (AID 155);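 also: 0% = growth of vehicle-only cultures of the same strain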; conditions: S. cerevisiae rad50 strain growth inhibition, hits give high values
# Outline: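 Readout: growth inhibition relative to vehicle-treated cultures. Compound exposure was carried out in a genetically defined yeast strain deficient in DNA damage repair.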
# [6] = NCI Yeast Anticancer Drug Screen. Data for the mec2-1 strain (AID 157); conditions: S. cerevisiae mec2-1 strain, hits give high values
# Outline: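 mec2-1 yeast strain, carrying an alteration in DNA damage repair or cell cycle control, was exposed to compounds; growth inhibition was measured relative to vehicle-treated controls.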
# [7] = NCI Yeast Anticancer Drug Screen. Data for the rad14 strain (AID 159);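 also: 0% = growth of vehicle-treated control cultures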; conditions: S. cerevisiae rad14 strain growth inhibition, hits give high values
# Outline: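 Growth inhibition vs vehicle controls; genetically altered yeast strain (DNA damage repair defect) treated with test compounds.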
# [8] = NCI Yeast Anticancer Drug Screen. Data for the sgs1 mgt1 strain (AID 161);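 also: 0% = growth of cultures given vehicle only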; conditions: S. cerevisiae sgs1 mgt1 strain, hits give high values
# Outline: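 Compounds are added to genetically altered yeast, and growth is compared with cultures given vehicle alone to give percent inhibition.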
# [9] = NCI Yeast Anticancer Drug Screen. Data for the CLN2oe strain (AID 163);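 also: 0% = growth of vehicle-only control cultures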; conditions: S. cerevisiae CLN2oe strain, hits give high values
# Outline: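 Yeast cells carrying a defined cell-cycle control alteration were exposed to test compounds. Growth inhibition was scored against vehicle-treated control cultures.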
# [10] = NCI Yeast Anticancer Drug Screen. Data for the cln2 rad14 strain (AID 165);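 also: 0% = growth equal to vehicle treated cultures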; conditions: S. cerevisiae cln2 rad14 strain, hits give high values
# Outline: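 Yeast carrying cln2 and rad14 alterations (cell cycle control and DNA damage repair) were exposed to compounds. Growth inhibition was measured against vehicle-treated controls.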
# [11] = NCI Yeast Anticancer Drug Screen. Data for the bub3 strain (AID 167); conditions: S. cerevisiae bub3 mutant strain, hits give high values
# Outline: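 Readout: yeast growth inhibition, expressed relative to vehicle-only wells. The test organism is a mutant strain from a panel with lesions in DNA repair or checkpoint genes.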
# [12] = NCI Yeast Anticancer Drug Screen. Data for the wt2 strain (AID 169);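 also: 0% = growth of vehicle-treated yeast cultures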; conditions: S. cerevisiae wt2 strain growth inhibition, hits give high values
# Outline: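 Yeast cells were exposed to test compounds, and growth inhibition was measured relative to vehicle-treated controls.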
# [13] = NCI Yeast Anticancer Drug Screen. Data for the mlh1 strain (AID 171);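 also: 0% = growth of vehicle-treated control cultures of the same strain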; conditions: S. cerevisiae mlh1 strain growth inhibition, hits give high values
# Outline: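 Yeast carrying a defined genetic alteration in DNA damage repair or cell cycle control were exposed to test compounds. Growth inhibition was measured relative to vehicle-treated controls.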
# [14] = NCI Yeast Anticancer Drug Screen. Data for the sgs1 strain (AID 173);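 also: 0% = growth of vehicle-only control cultures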; conditions: S. cerevisiae sgs1 mutant, hits give high values
# Outline: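 Yeast mutant strains carrying defined defects in DNA damage repair or cell cycle control were exposed to test compounds. Growth inhibition was scored against vehicle-treated controls.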
# [15] = NCI Yeast Anticancer Drug Screen. Data for the mlh1 rad18 strain (AID 175); conditions: S. cerevisiae mlh1 rad18 strain growth inhibition, hits give high values
# Outline: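 Growth inhibition of the yeast strain was measured after compound exposure and expressed relative to vehicle-treated controls. The strain carries defined defects in DNA damage repair.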
# [16] = NCI Yeast Anticancer Drug Screen. Data for the rad18 strain (AID 177); conditions: S. cerevisiae rad18 mutant growth inhibition, hits give high values
# Outline: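 Yeast carrying a defined DNA damage repair alteration were exposed to compounds. Growth inhibition was expressed relative to vehicle-treated controls.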
# [17] = at 5.0 µM (retest, dose inferred, filed as 0.5)
# [18] = at 50.0 µM (retest, dose inferred, filed as 5.0)
smiles,measurement,setting,value
CS(=O)(=O)OCCN(CCOS(C)(=O)=O)c1ccc(C=O)cc1,growth inhibition,[1]; at 1.2 µM,11%
same,growth inhibition,[1]; at 3.7 µM,33%
same,growth inhibition,[1]; at 11.0 µM,62%
same,growth inhibition,[1]; at 33.0 µM,83% (active)
same,growth inhibition,[1]; at 100.0 µM,91% (active)
same,growth inhibition,[2]; at 1.2 µM,0%
same,growth inhibition,[2]; at 3.7 µM,-19%
same,growth inhibition,[2]; at 11.0 µM,10%
same,growth inhibition,[2]; at 33.0 µM,28%
same,growth inhibition,[2]; at 100.0 µM,49%
same,growth inhibition,[3]; at 1.2 µM,4%
same,growth inhibition,[3]; at 3.7 µM,6%
same,growth inhibition,[3]; at 11.0 µM,9%
same,growth inhibition,[3]; at 33.0 µM,30%
same,growth inhibition,[3]; at 100.0 µM,51%
same,growth inhibition,[4]; at 1.2 µM,5%
same,growth inhibition,[4]; at 3.7 µM,13%
same,growth inhibition,[4]; at 11.0 µM,32%
same,growth inhibition,[4]; at 33.0 µM,58%
same,growth inhibition,[4]; at 100.0 µM,78% (active)
same,growth inhibition,[5]; at 1.2 µM,16%
same,growth inhibition,[5]; at 3.7 µM,34%
same,growth inhibition,[5]; [17],33%
same,growth inhibition,[5]; at 11.0 µM,60%
same,growth inhibition,[5]; at 33.0 µM,80% (active)
same,growth inhibition,[5]; [18],84% (active)
same,growth inhibition,[5]; at 50.0 µM,79.3% (active)
same,growth inhibition,[5]; at 100.0 µM,92% (active)
same,growth inhibition,[6]; at 1.2 µM,8%
same,growth inhibition,[6]; at 3.7 µM,20%
same,growth inhibition,[6]; [17],29%
same,growth inhibition,[6]; at 11.0 µM,43%
same,growth inhibition,[6]; at 33.0 µM,75% (active)
same,growth inhibition,[6]; [18],88% (active)
same,growth inhibition,[6]; at 50.0 µM,83.6% (active)
same,growth inhibition,[6]; at 100.0 µM,90% (active)
same,growth inhibition,[7]; at 1.2 µM,22%
same,growth inhibition,[7]; at 3.7 µM,36%
same,growth inhibition,[7]; at 11.0 µM,63%
same,growth inhibition,[7]; at 33.0 µM,82% (active)
same,growth inhibition,[7]; at 100.0 µM,91% (active)
same,growth inhibition,[8]; [17],26%
same,growth inhibition,[8]; [18],80% (active)
same,growth inhibition,[8]; at 50.0 µM,79.4% (active)
same,growth inhibition,[9]; at 1.2 µM,-10%
same,growth inhibition,[9]; at 3.7 µM,-1%
same,growth inhibition,[9]; at 11.0 µM,15%
same,growth inhibition,[9]; at 33.0 µM,35%
same,growth inhibition,[9]; at 100.0 µM,65%
same,growth inhibition,[10]; [17],8%
same,growth inhibition,[10]; [18],74% (active)
same,growth inhibition,[10]; at 50.0 µM,65.2%
same,growth inhibition,[11]; at 1.2 µM,-6%
same,growth inhibition,[11]; at 3.7 µM,-3%
same,growth inhibition,[11]; [17],-8%
same,growth inhibition,[11]; at 11.0 µM,10%
same,growth inhibition,[11]; at 33.0 µM,38%
same,growth inhibition,[11]; [18],37%
same,growth inhibition,[11]; at 50.0 µM,73.2% (active)
same,growth inhibition,[11]; at 100.0 µM,72% (active)
same,growth inhibition,[12]; at 1.2 µM,-1%
same,growth inhibition,[12]; at 3.7 µM,12%
same,growth inhibition,[12]; at 11.0 µM,18%
same,growth inhibition,[12]; at 33.0 µM,43%
same,growth inhibition,[12]; at 100.0 µM,85% (active)
same,growth inhibition,[13]; at 1.2 µM,2%
same,growth inhibition,[13]; at 3.7 µM,11%
same,growth inhibition,[13]; at 11.0 µM,25%
same,growth inhibition,[13]; at 33.0 µM,53%
same,growth inhibition,[13]; at 100.0 µM,82% (active)
same,growth inhibition,[14]; at 1.2 µM,15%
same,growth inhibition,[14]; at 3.7 µM,35%
same,growth inhibition,[14]; at 11.0 µM,58%
same,growth inhibition,[14]; at 33.0 µM,80% (active)
same,growth inhibition,[14]; at 100.0 µM,89% (active)
same,growth inhibition,[15]; [17],76% (active)
same,growth inhibition,[15]; [18],95% (active)
same,growth inhibition,[15]; at 50.0 µM,91% (active)
same,growth inhibition,[16]; at 1.2 µM,85% (active)
same,growth inhibition,[16]; at 3.7 µM,92% (active)
same,growth inhibition,[16]; at 11.0 µM,95% (active)
same,growth inhibition,[16]; at 33.0 µM,96% (active)
same,growth inhibition,[16]; at 100.0 µM,96% (active)
CC1(Cl)CC(C)(/C=C/Cl)C(Cl)CC1Cl (stereo unspecified),growth inhibition,[1]; at 1.2 µM,6%
same,growth inhibition,[1]; at 3.7 µM,8%
same,growth inhibition,[1]; at 11.0 µM,13%
same,growth inhibition,[1]; at 33.0 µM,22%
same,growth inhibition,[1]; at 100.0 µM,43%
same,growth inhibition,[2]; at 1.2 µM,3%
same,growth inhibition,[2]; at 3.7 µM,3%
same,growth inhibition,[2]; at 11.0 µM,3%
same,growth inhibition,[2]; at 33.0 µM,10%
same,growth inhibition,[2]; at 100.0 µM,35%
same,growth inhibition,[3]; at 1.2 µM,2%
same,growth inhibition,[3]; at 3.7 µM,0%
same,growth inhibition,[3]; at 11.0 µM,6%
same,growth inhibition,[3]; at 33.0 µM,15%
same,growth inhibition,[3]; at 100.0 µM,24%
same,growth inhibition,[4]; at 1.2 µM,2%
same,growth inhibition,[4]; at 3.7 µM,1%
same,growth inhibition,[4]; at 11.0 µM,3%
same,growth inhibition,[4]; at 33.0 µM,5%
same,growth inhibition,[4]; at 100.0 µM,43%
same,growth inhibition,[5]; at 1.2 µM,-1%
same,growth inhibition,[5]; at 3.7 µM,-8%
same,growth inhibition,[5]; [17],12%
same,growth inhibition,[5]; at 11.0 µM,-3%
same,growth inhibition,[5]; at 33.0 µM,28%
same,growth inhibition,[5]; [18],-8%
same,growth inhibition,[5]; at 50.0 µM,58.6%
same,growth inhibition,[5]; at 100.0 µM,48%
same,growth inhibition,[6]; at 1.2 µM,5%
same,growth inhibition,[6]; at 3.7 µM,3%
same,growth inhibition,[6]; [17],9%
same,growth inhibition,[6]; at 11.0 µM,6%
same,growth inhibition,[6]; at 33.0 µM,20%
same,growth inhibition,[6]; [18],7%
same,growth inhibition,[6]; at 50.0 µM,19.1%
same,growth inhibition,[6]; at 100.0 µM,46%
same,growth inhibition,[7]; at 1.2 µM,4%
same,growth inhibition,[7]; at 3.7 µM,1%
same,growth inhibition,[7]; at 11.0 µM,5%
same,growth inhibition,[7]; at 33.0 µM,16%
same,growth inhibition,[7]; at 100.0 µM,48%
same,growth inhibition,[8]; [17],1%
same,growth inhibition,[8]; [18],-17%
same,growth inhibition,[8]; at 50.0 µM,51%
same,growth inhibition,[9]; at 1.2 µM,3%
same,growth inhibition,[9]; at 3.7 µM,5%
same,growth inhibition,[9]; at 11.0 µM,8%
same,growth inhibition,[9]; at 33.0 µM,23%
same,growth inhibition,[9]; at 100.0 µM,49%
same,growth inhibition,[10]; [17],40%
same,growth inhibition,[10]; [18],-20%
same,growth inhibition,[10]; at 50.0 µM,45%
same,growth inhibition,[11]; at 1.2 µM,2%
same,growth inhibition,[11]; at 3.7 µM,0%
same,growth inhibition,[11]; [17],-3%
same,growth inhibition,[11]; at 11.0 µM,2%
same,growth inhibition,[11]; at 33.0 µM,12%
same,growth inhibition,[11]; [18],-8%
same,growth inhibition,[11]; at 50.0 µM,15.4%
same,growth inhibition,[11]; at 100.0 µM,31%
same,growth inhibition,[12]; at 1.2 µM,0%
same,growth inhibition,[12]; at 3.7 µM,1%
same,growth inhibition,[12]; at 11.0 µM,3%
same,growth inhibition,[12]; at 33.0 µM,16%
same,growth inhibition,[12]; at 100.0 µM,50%
same,growth inhibition,[13]; at 1.2 µM,2%
same,growth inhibition,[13]; at 3.7 µM,1%
same,growth inhibition,[13]; at 11.0 µM,4%
same,growth inhibition,[13]; at 33.0 µM,14%
same,growth inhibition,[13]; at 100.0 µM,41%
same,growth inhibition,[14]; at 1.2 µM,4%
same,growth inhibition,[14]; at 3.7 µM,2%
same,growth inhibition,[14]; at 11.0 µM,2%
same,growth inhibition,[14]; at 33.0 µM,28%
same,growth inhibition,[14]; at 100.0 µM,64%
same,growth inhibition,[15]; [17],8%
same,growth inhibition,[15]; [18],-23%
same,growth inhibition,[15]; at 50.0 µM,79.4% (active)
same,growth inhibition,[16]; at 1.2 µM,5%
same,growth inhibition,[16]; at 3.7 µM,5%
same,growth inhibition,[16]; at 11.0 µM,12%
same,growth inhibition,[16]; at 33.0 µM,30%
same,growth inhibition,[16]; at 100.0 µM,48%
